# Measurements as given in PubChem BioAssay AID651598 (Sanford-Burnham Center for Chemical Genomics, 2012).
# Several values for one entry are separate records, joined by “and”; a condition that tells them apart may be missing. Identical values can stand only once.
# Target: C-X-C chemokine receptor type 6 (Homo sapiens) (UniProt O00574)
# Test: apelin receptor (APJ) antagonists, SAR follow-up, counter-screen for CXCR6 antagonist project, cell-based, beta-arrestin, DiscoveRx, panel, CHO-K1 (AID 651598)
# Conditions: CHO-K1 PathHunter beta-arrestin luminescence, antagonist mode; run 1, at 80 µM (top of the series)
# C-X-C chemokine receptor type 6 (Homo sapiens), sequence (O00574 whole entry, looked up): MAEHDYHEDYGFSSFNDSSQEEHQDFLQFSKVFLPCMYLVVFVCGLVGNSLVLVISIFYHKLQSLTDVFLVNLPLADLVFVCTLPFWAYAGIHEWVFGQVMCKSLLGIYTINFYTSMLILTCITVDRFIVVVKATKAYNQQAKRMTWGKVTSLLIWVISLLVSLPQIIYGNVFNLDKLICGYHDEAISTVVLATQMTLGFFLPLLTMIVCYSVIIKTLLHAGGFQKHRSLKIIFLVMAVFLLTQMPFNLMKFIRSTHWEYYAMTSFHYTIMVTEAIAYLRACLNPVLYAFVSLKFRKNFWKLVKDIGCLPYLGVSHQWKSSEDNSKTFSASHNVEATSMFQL
row,SMILES,inhibition
1,COc1cc(C(=O)NC2CC3CCC(C2)N3CC(=O)Nc2ccccc2)cc(OC)c1OC (stereo not drawn),59.5% and 13.9%
2,COc1cc(C(=O)NC2CC3CCCC(C2)N3CC(=O)Nc2ccccc2)cc(OC)c1OC (stereo not drawn),89.3% and 49.6% and 26.4%
3,COc1cc(C(=O)NC2CCN(CC(=O)Nc3ccccc3)CC2)cc(OC)c1OC,4.26%
